A number with no mark means an inactive call. No rule for the calls is given here.

In this experiment the target is L-lactate dehydrogenase (Plasmodium falciparum (isolate CDC / Honduras)) (UniProt Q27743). In words: PfLDH activity inhibition – cell lysate, 3D7 strain, counter-screen for P. falciparum growth inhibition project (AID 2304).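 Also: 0% = vehicle and 100% = reference inhibitor.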 As to conditions: P. falciparum 3D7 crude extract, LDH APAD/NBT absorbance; at 2 µM; active compounds read high. (In general: The purpose of a counterscreen is to sort out artefacts and off-target activity.)
Chain of L-lactate dehydrogenase (Plasmodium falciparum (isolate CDC / Honduras)) (Q27743 whole entry, looked up): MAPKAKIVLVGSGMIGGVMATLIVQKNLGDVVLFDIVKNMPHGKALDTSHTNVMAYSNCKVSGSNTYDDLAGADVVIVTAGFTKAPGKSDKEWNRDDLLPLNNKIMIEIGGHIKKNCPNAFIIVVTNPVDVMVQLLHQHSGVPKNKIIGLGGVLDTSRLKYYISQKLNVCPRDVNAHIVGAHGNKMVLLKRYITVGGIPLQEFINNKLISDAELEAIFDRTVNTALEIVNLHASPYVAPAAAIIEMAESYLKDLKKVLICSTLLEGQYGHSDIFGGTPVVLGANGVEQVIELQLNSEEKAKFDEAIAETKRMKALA
For orientation: inhibition means the drop in the measured response relative to a control, in per cent. `O=C(/C=C/c1ccc(Cl)c(Cl)c1)N1CCC(CCCN2CCC(c3c[nH]c4ccccc34)CC2)CC1`: the inhibition is -1%.
Under `CCCc1cc(OC)c(C[C@@H]2c3cc(O)c(Cl)cc3CCN2C)cc1OC` stands 8%; under `O=C(NCCCCN1CCC(c2cccc3ccccc23)CC1)c1ccc(NC(=O)c2ccc(Cl)cc2)cc1`, 2%; under `Cc1c(C(=O)N(C)C)sc2c1c(=O)n(Cc1ccccc1)c(=O)n2CC(=O)Nc1ccccc1F`, -1%.
In the case of `O=C(NCc1ccc(Cl)cc1)c1ccc(CN2CCCN(CC3CCCCC3)CC2)cc1`, the inhibition was -3%.
Under `O=C(Nc1cccc(-c2nc3ccccc3s2)c1)c1ccccc1[N+](=O)[O-]` stands 0%; under `CCCOC(=O)C1=C(C)NC2=C(C(=O)CC(c3ccc(OC)c(OC)c3)C2)C1c1cccc(O)c1` (configuration not stated), -2%.
The result for `O=C(/C=C/c1ccc(Cl)c(Cl)c1)N1CCC(CN2CCC(c3c[nH]c4ccncc34)CC2)CC1` reads 0%.
Under `Cc1ccc(O)cc1Nc1ccnc2ccc(-c3cccc(CNCCN(C)C)c3)cc12` stands -3%.
As to `CCOc1cc(C2C(C(=O)OC(C)C)=C(C)NC3=C2C(=O)CC(c2ccc(Cl)cc2)C3)ccc1OC(C)=O` (configuration not stated), the inhibition is -3%.
`CN1CCC(C(=O)N(Cc2ccc(-c3ccc(CNCCc4ccc(S(C)(=O)=O)cc4)cn3)cc2)C2CCN(Cc3ccccc3)CC2)CC1`: the inhibition was -5%.
Under `COc1cc2nc(N3CCC(CNC(=O)c4ccc(-c5ccc(C(=O)N(C)C)cc5OCCN(C)C)cc4)CC3)nc(N)c2cc1OC` stands -6%.

The record behind these values is PubChem BioAssay.
